Values joined by “and” are separate entries in the source; they are usually repeats but may differ in a detail not shown here. Identical values can stand only once. Records with an inconclusive call do not appear. Where a structure was tested more than once in an assay, its records may differ in their call. Active and inactive are the calls of the source. How the source made its calls: active means hit-call score of the fitted dose curve at least 0.9, where 1 is the maximum; inconclusive means response in the unintended direction; inactive means score below 0.9.
How the values were obtained:
[1] = target: Estrogen receptor beta (Homo sapiens) (UniProt Q92731); assay: ATG_hERb_XSP2: Attagene TRANS-FACTORIAL Multi-Species (XSP2) HepG2 Assay for human Estrogen Receptor (ERb) (AID 2283813);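 further: actives raise reporter mRNA above DMSO so AC50 reflects agonist induction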
Estrogen receptor beta (Homo sapiens), sequence (Q92731 whole entry, looked up, the tested form may be a part): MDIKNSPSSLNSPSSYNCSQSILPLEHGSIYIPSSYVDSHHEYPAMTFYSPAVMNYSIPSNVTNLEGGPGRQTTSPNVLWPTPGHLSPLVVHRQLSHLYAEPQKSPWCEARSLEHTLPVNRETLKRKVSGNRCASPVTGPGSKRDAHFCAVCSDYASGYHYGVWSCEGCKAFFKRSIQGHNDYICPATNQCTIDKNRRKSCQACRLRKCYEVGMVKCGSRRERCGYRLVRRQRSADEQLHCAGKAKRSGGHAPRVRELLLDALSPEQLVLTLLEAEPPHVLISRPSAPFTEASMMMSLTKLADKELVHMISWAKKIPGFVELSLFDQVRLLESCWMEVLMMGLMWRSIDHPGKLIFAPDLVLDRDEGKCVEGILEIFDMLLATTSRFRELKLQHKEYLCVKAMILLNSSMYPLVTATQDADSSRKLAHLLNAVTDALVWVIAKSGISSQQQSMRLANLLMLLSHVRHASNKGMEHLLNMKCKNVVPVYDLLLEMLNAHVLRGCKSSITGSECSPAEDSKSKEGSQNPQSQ
In short: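 Transient TRANS reporter system in HepG2: after 24 h of chemical, RNA is reverse-transcribed, reporter cDNA amplified, FAM-labelled and sized by capillary electrophoresis. Induction of the human ERb-Gal4 reporter is measured relative to DMSO.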

[2] = target: GAL4 Transcription Factor (Internal Marker), GAL4 (gene 855828) (UniProt P04386); assay: ATG_GAL4_XSP2: Attagene TRANS-FACTORIAL Multi-Species (XSP2) HepG2 Assay for GAL4 Transcription Factor (Internal Marker) (AID 2283814);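 further: GAL4 reporter mRNA background control in MRTU transfected cells not a receptor target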
GAL4 Transcription Factor (Internal Marker), GAL4 (gene 855828), sequence (P04386 whole entry, looked up, the tested form may be a part): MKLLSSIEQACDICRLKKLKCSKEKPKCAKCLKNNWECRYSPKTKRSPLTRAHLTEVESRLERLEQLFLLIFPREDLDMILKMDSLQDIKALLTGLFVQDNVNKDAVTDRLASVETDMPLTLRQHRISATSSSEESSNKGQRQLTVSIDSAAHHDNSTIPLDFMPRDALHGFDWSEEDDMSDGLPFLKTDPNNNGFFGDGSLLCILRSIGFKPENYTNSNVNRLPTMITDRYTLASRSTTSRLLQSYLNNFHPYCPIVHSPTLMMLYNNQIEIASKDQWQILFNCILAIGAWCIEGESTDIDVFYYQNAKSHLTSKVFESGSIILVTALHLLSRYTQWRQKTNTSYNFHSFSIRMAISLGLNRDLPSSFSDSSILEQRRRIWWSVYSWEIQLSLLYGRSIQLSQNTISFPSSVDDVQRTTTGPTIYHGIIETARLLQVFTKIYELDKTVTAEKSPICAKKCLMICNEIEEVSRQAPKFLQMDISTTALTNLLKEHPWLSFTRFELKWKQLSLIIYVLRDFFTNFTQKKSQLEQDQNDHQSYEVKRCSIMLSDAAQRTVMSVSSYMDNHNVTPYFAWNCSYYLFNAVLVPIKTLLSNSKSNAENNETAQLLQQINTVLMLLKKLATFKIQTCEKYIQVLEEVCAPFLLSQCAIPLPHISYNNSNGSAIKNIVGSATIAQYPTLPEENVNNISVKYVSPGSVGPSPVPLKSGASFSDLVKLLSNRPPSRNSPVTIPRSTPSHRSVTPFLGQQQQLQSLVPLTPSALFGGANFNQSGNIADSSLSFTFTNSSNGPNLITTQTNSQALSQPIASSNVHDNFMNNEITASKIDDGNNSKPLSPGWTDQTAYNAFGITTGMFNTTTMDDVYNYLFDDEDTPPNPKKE
In short: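 Background-control readout: gain-of-signal fitted against DMSO. After 24 h exposure of transfected HepG2 (MRTU, GAL4-UAS reporters; 3 nM 6-alpha-fluorotestosterone, 1.5 nM norgestrel present), transcripts quantified by RT-PCR and capillary electrophoresis fluorescence.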

[3] = system: turtle Androgen Receptor (AR), gene 101947425; assay: ATG_trAR_XSP2: Attagene TRANS-FACTORIAL Multi-Species (XSP2) HepG2 Assay for turtle Androgen Receptor (AR) (AID 2283815);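 on AC50: reporter mRNA from a Gal4 chimera of turtle AR measured by RT-PCR; potency for gain of reporter signal meaning activation above DMSO baseline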
In short: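 Reporter transcripts were quantified via RT-PCR and capillary electrophoresis and fitted upward against DMSO. Transiently transfected human HepG2 cells carrying NR-Gal4 chimeras were exposed 24 h, with 3 nM 6-alpha-fluorotestosterone plus 1.5 nM norgestrel added.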

[4] = target: zebrafish Estrogen Receptor (ER1), esr1 (gene 259252) (UniProt P57717); assay: ATG_zfER1_XSP2: Attagene TRANS-FACTORIAL Multi-Species (XSP2) HepG2 Assay for zebrafish Estrogen Receptor (ER1) (AID 2283816)
zebrafish Estrogen Receptor (ER1), esr1 (gene 259252), sequence (P57717 whole entry, looked up, the tested form may be a part): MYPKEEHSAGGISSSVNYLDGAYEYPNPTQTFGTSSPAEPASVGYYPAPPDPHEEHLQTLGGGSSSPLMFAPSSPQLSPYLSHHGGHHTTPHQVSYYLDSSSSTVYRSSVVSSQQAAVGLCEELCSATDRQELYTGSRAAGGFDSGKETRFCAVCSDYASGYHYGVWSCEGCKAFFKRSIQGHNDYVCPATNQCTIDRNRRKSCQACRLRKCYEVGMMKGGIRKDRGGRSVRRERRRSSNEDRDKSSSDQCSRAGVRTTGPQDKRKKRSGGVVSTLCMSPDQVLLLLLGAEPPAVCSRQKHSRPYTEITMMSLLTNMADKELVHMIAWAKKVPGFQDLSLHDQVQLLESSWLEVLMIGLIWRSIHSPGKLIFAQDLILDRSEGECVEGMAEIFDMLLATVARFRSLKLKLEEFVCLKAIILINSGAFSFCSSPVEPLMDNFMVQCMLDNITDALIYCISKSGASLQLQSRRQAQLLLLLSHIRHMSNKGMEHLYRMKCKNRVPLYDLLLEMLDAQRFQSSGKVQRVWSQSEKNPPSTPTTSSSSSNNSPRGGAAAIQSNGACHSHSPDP
In short: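 After 24 h compound exposure, RNA from transfected HepG2 cells was reverse-transcribed and reporter transcripts resolved by capillary electrophoresis. The TRANS format reads exogenous zebrafish ER1-Gal4 chimera activity on GAL4-UAS elements; gain of signal against DMSO.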

[5] = target: chicken Estrogen Receptor (ERa), ESR1 (gene 396099) (UniProt P06212); assay: ATG_chERa_XSP2: Attagene TRANS-FACTORIAL Multi-Species (XSP2) HepG2 Assay for chicken Estrogen Receptor (ERa) (AID 2283817);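 further: actives raise reporter signal above DMSO so AC50 reflects ER activation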
chicken Estrogen Receptor (ERa), ESR1 (gene 396099), sequence (P06212 whole entry, looked up, the tested form may be a part): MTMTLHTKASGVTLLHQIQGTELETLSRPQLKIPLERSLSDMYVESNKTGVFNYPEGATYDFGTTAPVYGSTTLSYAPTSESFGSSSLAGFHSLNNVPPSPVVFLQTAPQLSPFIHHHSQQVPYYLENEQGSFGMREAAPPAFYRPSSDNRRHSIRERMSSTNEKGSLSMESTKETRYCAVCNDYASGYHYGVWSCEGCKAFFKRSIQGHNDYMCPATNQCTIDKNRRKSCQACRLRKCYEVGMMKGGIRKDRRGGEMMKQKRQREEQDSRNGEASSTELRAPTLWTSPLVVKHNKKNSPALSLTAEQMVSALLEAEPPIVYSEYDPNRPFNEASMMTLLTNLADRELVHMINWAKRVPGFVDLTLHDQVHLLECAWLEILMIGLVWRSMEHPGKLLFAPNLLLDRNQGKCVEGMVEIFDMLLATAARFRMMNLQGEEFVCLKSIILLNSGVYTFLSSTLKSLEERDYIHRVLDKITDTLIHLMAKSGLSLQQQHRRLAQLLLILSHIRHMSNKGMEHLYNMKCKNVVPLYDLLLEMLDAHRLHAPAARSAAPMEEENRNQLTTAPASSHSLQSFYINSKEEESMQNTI
In short: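 Exogenous chicken ERa-Gal4 chimera activity was assessed in transfected human liver HepG2 cells after 24 h of treatment. Induced reporter mRNA was quantified fluorescently by capillary electrophoresis, with DMSO as baseline.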

[6] = system: zebrafish Estrogen Receptor (ER2a), gene 317734; assay: ATG_zfER2a_XSP2: Attagene TRANS-FACTORIAL Multi-Species (XSP2) HepG2 Assay for zebrafish Estrogen Receptor (ER2a) (AID 2283818);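 further: hits raise reporter mRNA so AC50 reflects activation of zebrafish ER2a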
In short: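 Multiplexed trans-reporter readout: RT-PCR then capillary electrophoresis of reporter transcripts after 24 h compound treatment. Human HepG2 carries transfected zebrafish ER2a-Gal4 chimera; 3 nM 6-alpha-fluorotestosterone plus 1.5 nM norgestrel present. Induction scored against DMSO.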

[7] = system: chicken Androgen Receptor (AR), gene 422165; assay: ATG_chAR_XSP2: Attagene TRANS-FACTORIAL Multi-Species (XSP2) HepG2 Assay for chicken Androgen Receptor (AR) (AID 2283819);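 further: hits raise reporter mRNA above DMSO so potency is for activation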
In short: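 Readout is reporter mRNA induction via RT-PCR/capillary electrophoresis after 24 h chemical exposure, positive direction relative to DMSO. Transiently transfected HepG2 express chimeric chicken AR–GAL4; AR stimulated by 3 nM 6-alpha-fluorotestosterone and 1.5 nM norgestrel.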

[8] = system: frog Estrogen Receptor (ER), gene 398734; assay: ATG_frER1_XSP2: Attagene TRANS-FACTORIAL Multi-Species (XSP2) HepG2 Assay for frog Estrogen Receptor (ER) (AID 2283821);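 further: hits raise reporter mRNA above DMSO baseline so potency means agonist or activator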
In short: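 Gain-of-signal mRNA reporter assay, HepG2 human liver cells, 24 h dosing; transcripts read by fluorescent RT-PCR fragment analysis, DMSO as negative control.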

[9] = ATG_M_19_XSP2: Attagene TRANS-FACTORIAL Multi-Species (XSP2) HepG2 Assay for M32 Transcription Factor (Internal Marker) (AID 2283822)
Procedure: ATG_XSP2_multi-species_TRANS is a cell-based, multiplexed assay created by modifying the existing Attagene TRANS-FACTORIAL system to include a panel of nuclear receptors from some or all the following species: human (Homo sapiens), mouse (Mus musculus), frog (Xenopus laevis), zebrafish (Danio rerio), chicken (Gallus gallus), and turtle (Chrysemys picta). The ECOTOX-FACTORIAL format uses HepG2, a human liver cell line, with measurements taken at 24 hours after chemical dosing in a 24-well plate. Xsp2 included 3 nM 6-alpha-fluorotestosterone and 1.5 nM norgestrel to stimulate the androgen receptor.ATG_M_19_XSP2 is one of 29 assay components measured or calculated from the ATG_XSP2_multi-species_TRANS assay. It is designed to make measurements of mRNA induction, a form of inducible reporter, as detected with fluorescence intensity signals by Reverse transcription polymerase chain reaction (RT-PCR) and Capillary electrophoresis technology.This assay endpoint, ATG_M_19_XSP2, was analyzed in the positive analysis fitting direction relative to DMSO as the negative control and baseline of activity. […] Furthermore, this assay endpoint can be referred to as a secondary readout, because this assay has produced multiple assay endpoints where this one serves a background control function. […]
Human liver HepG2 cells are transiently transfected with multiple reporter transcription units (MRTUs) in 6-well plates using FuGene 6 reagent (Roche; 3 ml FuGene/1 mg DNA). […] A major difference between the CIS and TRANS system is that in CIS activities of endogenous TFs are measured, whereas the TRANS assay evaluates changes in activities of exogenous, chimeric NR-Gal4 proteins. […] The fragments were purified using Qiaquick PCR columns (Qiagen), analyzed on an ABI 3130xL genetic analyzer (Applied Biosystems) with peak positions identified by using a set of X-rhodamine (ROX)-labeled MapMarker1000 molecular weight standards (BioVentures). […]

[10] = system: zebrafish Estrogen Receptor (ER2b), gene 317733; assay: ATG_zfER2b_XSP2: Attagene TRANS-FACTORIAL Multi-Species (XSP2) HepG2 Assay for zebrafish Estrogen Receptor (ER2b) (AID 2283823);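 further: fitted upward as reporter gain over DMSO so potency reflects activation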
In short: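 HepG2 human liver cells transiently transfected with multiplexed GAL4-UAS reporter units expressing chimeric NR-Gal4 proteins; compounds dosed for 24 h. Reporter mRNA quantified by RT-PCR, 6-FAM labelling and capillary electrophoresis; gain-of-signal fitted against DMSO baseline.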

Measured: AC50

Oc1cc(Cl)c(Cl)cc1Cl
active: [1] 20.3 µM | [3] 7.74 µM and 2.23 µM | [5] 29.9 µM | [6] 21.9 µM | [7] 6.4 µM and 3.09 µM | [8] 18.8 µM | [10] 68.6 µM and 22.9 µM
inactive: [1] | [2] | [4] | [5] | [6] | [8] | [9]

COCCl
inactive: [1] | [3] | [4] | [5] | [6] | [7] | [8] | [9] | [10]
active: [6] 34.8 µM | [8] 19.8 µM | [10] 65.6 µM

CCOP(=S)(OCC)O/N=C(\C#N)c1ccccc1
inactive: [1] | [2] | [3] | [4] | [6] | [7] | [8]
active: [4] 6.85 µM | [5] 6.64 µM and 5.37 µM | [6] 4.38 µM | [7] 17.8 µM | [10] 19 µM and 8.31 µM

O=c1oc2ccccc2c(O)c1C(CC(O)c1ccc(-c2ccc(Br)cc2)cc1)c1ccccc1 (configuration not stated)
inactive: [4] | [7] | [9] | [10]

[Cl][Sn]([c]1ccccc1)([c]1ccccc1)[c]1ccccc1
inactive: [5] | [10]
active: [8] 0.925 µM

CC(O)(CS(=O)(=O)c1ccc(F)cc1)C(=O)Nc1ccc(C#N)c(C(F)(F)F)c1 (configuration not stated)
inactive: [1] | [4] | [5] | [6] | [8] | [10]
active: [10] 50.4 µM

— PubChem BioAssay (EPA / NIEHS)
